Laboratory results as given in PubChem BioAssay (Tox21).
Results filed as inconclusive are left out. Active and inactive are the calls of the source. Unless noted, calls follow the shape of the dose curve; as a rule, active = well fitted curve in the direction sought with a large enough effect in the repeat runs; inconclusive = weak or mixed curves; inactive = no such curve, though single readings can be large; an effect the other way counts as inactive or inconclusive.

Columns and labels:
[1] = qHTS assay to identify small molecule antagonists of the constitutive androstane receptor (CAR) signaling pathway - cell viability counter screen (AID 1224837); also: nearly all actives have a fitted effect of over 45% in size; also: potency is read from the fitted curve at half-maximal effect
Summary of the method: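 Read-out: CellTiter-Fluor fluorescence after 23 hr at 37 C/5% CO2. Cells: HepG2 double-stable for hCAR and CYP2B6-2.2kb. Compounds tested at 15 concentrations in the presence of CITCO, final concentration 50 nM.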

[2] = molecular target: Nuclear receptor subfamily 1 group I member 3 (Homo sapiens) (UniProt Q14994); experiment: qHTS assay to identify small molecule antagonists of the constitutive androstane receptor (CAR) signaling pathway (AID 1224838);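 also: HepG2 cells stably expressing hCAR with CYP2B6 luciferase reporter stimulated by CITCO; nearly all actives have a fitted effect of over 40% in size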; also: potency is read from the fitted curve at half-maximal effect
Summary of the method: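 Read-out: ONE-Glo luciferase luminescence after 30 min at room temperature. HepG2-CYP2B6-hCAR double-stable cells, compounds in 15-point titration plus 50 nM CITCO final, 24 h at 37 C/5% CO2.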

[3] = molecular target: Nuclear receptor subfamily 1 group I member 3 (Homo sapiens) (UniProt Q14994); experiment: qHTS assay to identify small molecule agonists of the constitutive androstane receptor (CAR) signaling pathway (AID 1224839); also: nearly all actives have a fitted effect of over 15% in size; also: potency is read from the fitted curve at half-maximal effect;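 as to activation: HepG2 cells stably carrying human CAR and a CYP2B6 luciferase reporter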
Summary of the method: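 Luminescence read-out (ONE-Glo, 30 min, room temperature) from double-stable HepG2-CYP2B6-hCAR cells exposed 24 h to 15-point compound series in presence of 0.75 uM PK11195 final.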

[4] = qHTS assay to identify small molecule antagonists of the estrogen related receptor signaling pathway with the pleiotropic PPARgamma coactivator (PGC) from Tox21 10K library - cell viability counter screen (AID 1224840; active = well fitted cell-killing curve with a large enough effect in the repeat runs, not every such curve was filed as active; also: nearly all actives have a fitted effect of over 40% in size; also: potency is read from the fitted curve at half-maximal effect)
Summary of the method: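 Fluorescence read-out of CellTiter-Fluor viability reagent, added after cells had been exposed to compound in DMSO for 17.5 h at 37 C; 30 min development at 37 C/5% CO2. Cells: PGC/ERR line, 2,000/well.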

[5] = qHTS assay to identify small molecule antagonists of the estrogen related receptor signaling pathway with the pleiotropic PPARgamma coactivator (PGC) from Tox21 10K library (AID 1224841; call rule not given here; also: actives are mostly falling curves and most rising ones were filed inactive; nearly all actives have a fitted effect of over 50% in size; also: potency is read from the fitted curve at half-maximal effect)
Summary of the method: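 Luminescence read-out (One-Glo luciferase reagent, 30 min at room temperature) from PGC/ERR cells exposed to DMSO-dissolved test compounds for 18 h at 37 C; cells, 2,000 per well, had been preincubated 6 h before compound transfer.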

[6] = qHTS assay to identify small molecule agonists of the estrogen related receptor signaling pathway with the pleiotropic PPARgamma coactivator (PGC) from Tox21 10K library (AID 1224842); also: nearly all actives have a fitted effect of over 15% in size
Summary of the method: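 PGC/ERR reporter cell line, 2,000 cells per well, incubated 6 h at 37 C before 23 nL compound in DMSO was added. After 18 h at 37 C, One-Glo luminescence read following 30 min at room temperature.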

[7] = qHTS assay to identify small molecule agonists of the hypoxia (HIF-1) signaling pathway - cell viability counter screen (AID 1224844; calls by dose curve; also: nearly all actives have a fitted effect of over 50% in size; also: potency is read from the fitted curve at half-maximal effect)
Summary of the method: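 CellTiter-Glo luminescence read-out, 30 min RT, taken in the same wells as the beta-lactamase HRE reporter assay; HRE-bla ME-180 cells, 0.5% dialyzed FBS, 17 hr compound treatment at 37C, 5% CO2.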

[8] = qHTS assay to identify small molecule agonists of H2AX (AID 1224845; active = well fitted activation curve with a large enough effect in the signal ratio in the repeat runs, not every such curve was filed as active; the % refers to the signal ratio)
Summary of the method: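 Wild-type CHO-K1 cells, plated overnight, exposed 3hr at 37C to 15 concentrations (0.76% DMSO final). Lysed, then HTRF anti-pH2AX (S139) cryptate and anti-H2AX-d2 antibodies, 24 hr room temperature; 665/620 nm emission read.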

[9] = qHTS assay to identify small molecule agonists of the hypoxia (HIF-1) signaling pathway (AID 1224846; active = well fitted activation curve with a large enough effect in the signal ratio in the repeat runs, not every such curve was filed as active; the % refers to the signal ratio)
Summary of the method: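 Beta-lactamase FRET read-out (CCF4-AM substrate) from ME-180 cells carrying an HRE-driven bla reporter, after 17 hrs compound exposure at 37C/5% CO2. Cells were seeded at 2,000 per well in 0.5% dialyzed FBS medium and preincubated 5 hrs.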

[10] = qHTS assay to identify small molecule agonists of H2AX - cell viability counter screen (AID 1224847; calls by dose curve; also: top concentration of the series differs between compounds; nearly all actives have a fitted effect of over 30% in size)
Summary of the method: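 CHO-K1 wt, 1000 cells/well, o/n 37C; cpds 15 conc, 3 h 37C, 0.76% DMSO; CellTiter-Glo, 30 min RT, luminescence.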

[11] = qHTS assay to identify small molecule antagonists of the estrogen related receptor (ERR) signaling pathway from Tox21 library (AID 1224848); also: nearly all actives have a fitted effect of over 50% in size; also: potency is read from the fitted curve at half-maximal effect
Summary of the method: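 Quantitative high-throughput format: ERR reporter cells (2,000/well) pre-incubated 6 h, treated 18 h at 37 C with compounds in DMSO alongside positive and negative controls, then read by ONE-Glo luminescence.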

[12] = qHTS assay to identify small molecule agonists of the estrogen related receptor (ERR) signaling pathway from Tox21 library (AID 1224849; calls by dose curve; also: nearly all actives have a fitted effect of over 15% in size); details: ERR reporter cell line, ONE-Glo luciferase, 18 h; at 92.4 µM (top of the series) unless noted
Summary of the method: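 Luminescence readout (ONE-Glo, 30 min RT) after 18 h compound exposure at 37 C of NTP-supplied ERR reporter cells; cells were plated 6 h before compound addition by pin tool.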

[13] = qHTS RealTime-Glo MT Cell Viability Assay in HepG2 cells - 24 hour (AID 1224867); also: nearly all actives have a fitted effect of over 50% in size; also: potency is read from the fitted curve at half-maximal effect
Summary of the method: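 Tox21 10K library screened in qHTS format on HepG2 cells carrying RealTime-Glo reagents. Compounds were added after a 5 h preincubation, and the luminescent signal from continuous culture was measured repeatedly during 40 h treatment.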

[14] = qHTS RealTime-Glo MT Cell Viability Assay in HEK293 cells - 32 hour (AID 1224868)
Summary of the method: (§1)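 Luminescence generated by NanoLuc from substrate produced by living HEK293 cells served as the viability signal. Each value reflects the reading at its stated time point during continuous 40 h compound exposure at 37 C.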

[15] = A CellTox Green Cytotoxicity Assay to monitor cytotoxicity in HEK293 cells - 0 hour (AID 1224869); also: nearly all actives have a fitted effect of over 50% in size; also: potency is read from the fitted curve at half-maximal effect
Summary of the method: (§2)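 Read-out: fluorescence of a cell-impermeant cyanine dye staining DNA of dead cells, proportional to cytotoxicity. HEK293, 600 cells/well with reagent, compound (23 nL DMSO) added after 5 h; reads at 0, 8, 16, 24, 32, 40 h.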

[16] = qHTS RealTime-Glo MT Cell Viability Assay in HepG2 cells - 40 hour (AID 1224870); also: nearly all actives have a fitted effect of over 50% in size; also: potency is read from the fitted curve at half-maximal effect
Summary of the method: (§3)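 HepG2 cells (600/well) mixed with RealTime-Glo MT reagent, settled 5 h at 37 C/5% CO2 before compound addition. Nonlytic NanoLuc luminescence from viable-cell prosubstrate reduction read repeatedly during 40 h treatment at 37 C.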

[17] = A CellTox Green Cytotoxicity Assay to monitor cytotoxicity in HEK293 cells - 40 hour (AID 1224871); also: nearly all actives have a fitted effect of over 45% in size; also: potency is read from the fitted curve at half-maximal effect
Summary of the method: as §2

[18] = qHTS RealTime-Glo MT Cell Viability Assay in HEK293 cells - 16 hour (AID 1224872)
Summary of the method: as §1

[19] = qHTS RealTime-Glo MT Cell Viability Assay in HepG2 cells - 8 hour (AID 1224873); also: nearly all actives have a fitted effect of over 55% in size; also: potency is read from the fitted curve at half-maximal effect
Summary of the method: as §3

[20] = molecular target: Thyrotropin receptor (Homo sapiens) (UniProt P16473); experiment: qHTS assay to identify small molecule agonists of the thyroid stimulating hormone receptor (TSHR) signaling pathway (AID 1224843; calls by dose curve; also: nearly all actives have a fitted effect of over 45% in size)
Summary of the method: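 Agonist-mode screen: TSHR HEK293 cells received test chemicals for half an hour at room temperature, then HTRF cAMP detection reagents for one hour prior to fluorescence measurement. Each chemical ran as a 15-concentration series, triplicated.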
% is scaled to controls: 0 for no effect and ±100 for the full control effect.

Chain of Nuclear receptor subfamily 1 group I member 3 (Homo sapiens) (Q14994 whole entry, looked up): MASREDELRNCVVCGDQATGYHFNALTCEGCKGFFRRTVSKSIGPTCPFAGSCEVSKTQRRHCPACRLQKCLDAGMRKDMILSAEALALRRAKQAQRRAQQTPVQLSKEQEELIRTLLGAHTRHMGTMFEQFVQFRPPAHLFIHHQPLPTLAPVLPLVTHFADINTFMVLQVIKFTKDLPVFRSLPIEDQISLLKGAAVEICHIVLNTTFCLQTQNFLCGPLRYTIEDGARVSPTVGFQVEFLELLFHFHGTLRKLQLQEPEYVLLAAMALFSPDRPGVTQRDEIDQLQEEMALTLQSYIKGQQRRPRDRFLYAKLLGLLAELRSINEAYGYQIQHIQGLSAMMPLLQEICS
Chain of Thyrotropin receptor (Homo sapiens) (P16473 whole entry, looked up): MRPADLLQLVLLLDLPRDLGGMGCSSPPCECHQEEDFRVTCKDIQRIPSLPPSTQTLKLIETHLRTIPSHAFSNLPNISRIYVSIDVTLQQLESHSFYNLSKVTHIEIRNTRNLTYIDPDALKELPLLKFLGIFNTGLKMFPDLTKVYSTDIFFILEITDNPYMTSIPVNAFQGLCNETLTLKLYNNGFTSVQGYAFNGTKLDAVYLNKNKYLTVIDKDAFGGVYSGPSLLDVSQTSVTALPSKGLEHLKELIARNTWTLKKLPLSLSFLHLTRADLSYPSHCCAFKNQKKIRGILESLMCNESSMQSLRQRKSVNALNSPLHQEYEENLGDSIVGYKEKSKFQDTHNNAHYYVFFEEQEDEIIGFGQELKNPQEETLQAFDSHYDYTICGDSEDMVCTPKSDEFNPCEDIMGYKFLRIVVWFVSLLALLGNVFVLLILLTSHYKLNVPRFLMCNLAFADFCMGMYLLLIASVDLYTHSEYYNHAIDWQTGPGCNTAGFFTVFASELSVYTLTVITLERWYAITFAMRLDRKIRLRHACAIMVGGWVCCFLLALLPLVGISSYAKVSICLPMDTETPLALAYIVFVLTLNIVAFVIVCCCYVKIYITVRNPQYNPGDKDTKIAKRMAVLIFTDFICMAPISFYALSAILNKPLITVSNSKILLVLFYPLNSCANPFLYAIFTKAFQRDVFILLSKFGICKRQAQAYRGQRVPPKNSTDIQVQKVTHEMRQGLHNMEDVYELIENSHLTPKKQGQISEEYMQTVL

Cc1cc(NC(=O)C(=O)O)cc(C)c1Oc1ccc(O)c2c1CCC2
inactive: Potency [1] | Potency [2] | Potency [3] | Potency [4] | Potency [5] | Potency [6] | Potency [7] | Potency [8] | outcome [9] | Potency [10] | Potency [11] | activity change, positive = activation [12] 1.77% | Potency [13] | Potency [14] | Potency [15] | Potency [16] | Potency [17] | Potency [18] | Potency [19]

COC(=O)C(C)=O
inactive: Potency [1] | Potency [2] | Potency [3] | Potency [4] | Potency [5] | Potency [6] | Potency [20] | Potency [7] | Potency [8] | outcome [9] | Potency [11] | activity change, positive = activation [12] -4.12% | Potency [13] | Potency [14] | Potency [15] | Potency [16] | Potency [17] | Potency [18] | Potency [19]

O=C1c2cccc(O)c2C(=O)c2c(O)cc(CO)cc21
inactive: Potency [1] | Potency [2] | Potency [3] | Potency [4] | Potency [5] | Potency [6] | Potency [7] | Potency [8] | outcome [9] | Potency [10] | activity change, positive = activation [12] -22.2% | Potency [13] | Potency [15] | Potency [16] | Potency [17] | Potency [19]

Cc1occc1S
inactive: Potency [1] | Potency [2] | Potency [3] | Potency [4] | Potency [5] | Potency [6] | Potency [20] | Potency [7] | outcome [9] | Potency [10] | Potency [11] | activity change, positive = activation [12] 9.5% | Potency [13] | Potency [14] | Potency [15] | Potency [16] | Potency [17] | Potency [18] | Potency [19]

Oc1ccc(O)c2c(O)cccc12
inactive: Potency [1] | Potency [2] | Potency [3] | Potency [4] | Potency [5] | Potency [6] | Potency [20] | Potency [7] | Potency [10] | Potency [11] | activity change, positive = activation [12] 1.72% | Potency [13] | Potency [14] | Potency [15] | Potency [16] | Potency [17] | Potency [19]

CN1CCN(C2=Nc3ccccc3Sc3ccc(Cl)cc32)CC1
inactive: Potency [1] | Potency [2] | Potency [3] | Potency [4] | Potency [5] | Potency [6] | Potency [20] | Potency [7] | Potency [8] | outcome [9] | Potency [11] | activity change, positive = activation [12] 1.89% [at 42.5 µM] | Potency [13] | Potency [14] | Potency [15] | Potency [16] | Potency [17] | Potency [18] | Potency [19]

C#CCOC(=O)[C@@H](C)Oc1ccc(Oc2ncc(Cl)cc2F)cc1
inactive: Potency [1] | Potency [2] | Potency [3] | Potency [4] | Potency [5] | Potency [6] | Potency [7] | Potency [8] | outcome [9] | Potency [11] | activity change, positive = activation [12] -13.6% | Potency [13] | Potency [14] | Potency [15] | Potency [16] | Potency [17] | Potency [18] | Potency [19]

CC(=O)N(CC(=O)N(C)C)c1ccccc1
inactive: Potency [1] | Potency [2] | Potency [3] | Potency [4] | Potency [5] | Potency [6] | Potency [7] | Potency [8] | outcome [9] | Potency [10] | Potency [11] | activity change, positive = activation [12] 0.995% [at 42.5 µM] | Potency [13] | Potency [14] | Potency [15] | Potency [16] | Potency [17] | Potency [18] | Potency [19]

Nc1nc(CC(=O)O)cs1
active: Potency [5] 48.7 µM | Potency [11] 61.3 µM
inactive: Potency [1] | Potency [2] | Potency [3] | Potency [4] | Potency [6] | Potency [20] | Potency [8] | outcome [9] | activity change, positive = activation [12] -48.9% | Potency [13] | Potency [15] | Potency [16] | Potency [17] | Potency [18] | Potency [19]

NC(N)=NN=C(/C=C/c1ccc([N+](=O)[O-])o1)/C=C/c1ccc([N+](=O)[O-])o1
inactive: Potency [3] | Potency [6] | Potency [20] | activity change, positive = activation [12] -66.8% [at 42.5 µM] | Potency [15]
active: Potency [1] 2.37 µM | Potency [2] 2.98 µM | Potency [4] 2.98 µM | Potency [5] 6.68 µM | Potency [7] 8.49 µM | Potency [11] 2.66 µM | Potency [13] 1.69 µM | Potency [16] 1.51 µM | Potency [17] 8.49 µM | Potency [19] 4.25 µM

CCOC(=O)CC(C)C
inactive: Potency [1] | Potency [2] | Potency [3] | Potency [4] | Potency [20] | Potency [7] | Potency [8] | outcome [9] | Potency [10] | Potency [13] | Potency [14] | Potency [15] | Potency [16] | Potency [17] | Potency [18] | Potency [19]

O=C(Cl)c1c(Cl)cccc1Cl
inactive: Potency [1] | Potency [2] | Potency [3] | Potency [4] | Potency [20] | Potency [7] | Potency [8] | outcome [9] | Potency [10] | Potency [13] | Potency [14] | Potency [15] | Potency [16] | Potency [17] | Potency [18] | Potency [19]

CCN(CC)CCc1nc(-c2ccccc2)no1
inactive: Potency [1] | Potency [2] | Potency [4] | Potency [6] | Potency [7] | Potency [8] | outcome [9] | Potency [10] | Potency [11] | activity change, positive = activation [12] 0.733% [at 42.5 µM] | Potency [13] | Potency [14] | Potency [15] | Potency [16] | Potency [17] | Potency [18] | Potency [19]
active: Potency [3] 9.44 µM

COc1ccccc1OC(=O)Oc1ccccc1OC
inactive: Potency [1] | Potency [2] | Potency [3] | Potency [4] | Potency [20] | Potency [7] | Potency [8] | outcome [9] | Potency [10] | Potency [13] | Potency [14] | Potency [15] | Potency [16] | Potency [17] | Potency [18] | Potency [19]

CC(=O)NCCCS(=O)(=O)O
active: Potency [15] 18.9 µM | Potency [17] 16.9 µM
inactive: Potency [1] | Potency [2] | Potency [3] | Potency [4] | Potency [20] | Potency [7] | Potency [8] | outcome [9] | Potency [10] | Potency [13] | Potency [14] | Potency [16] | Potency [18] | Potency [19]
